Measurements as given in publication PMC5540273 (PLoS ONE, 2017).
Where “and” joins values, the source holds several entries; their conditions need not be identical. Identical values can stand only once. Like-named read-outs stand apart in the source and are kept apart here.

Key:
Details in all cases: concentration: 1 μM, replicates: in singlicate, n = 1
p38-beta = system: T1, p38-beta
T1 construct: gene MAPK11

p38-delta = system: p38-delta
p38-gamma = system: T2, p38-gamma
T2 construct: gene MAPK12
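Further: KINOMEscan kinase panel screen.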

SMILES: O=C(Nc1n[nH]c2nc(-c3ccco3)c(Br)cc12)c1ccc(CN2CCCC2)cc1.O=C(O)[C@H](O)[C@@H](O)C(=O)O [SB-742352]
- %Inh (p38-beta): 0%
- %Inh (p38-delta): 0%
- %Inh (p38-gamma): 10%

SMILES: Nc1nc(-c2ccc3c(N)n[nH]c3c2)cc(N2CCC[C@@H](C(=O)Nc3ccccc3)C2)n1.O=C(O)C(F)(F)F.O=C(O)C(F)(F)F [GSK2288359]
- %Inh (p38-beta): 0%
- %Inh (p38-delta): 18%
- %Inh (p38-gamma): 27%

SMILES: COc1ccc(Nc2nccc(N3CCC(NC(=O)Nc4ccc5c(c4)OCO5)C3)n2)cc1 (centres unmarked) [GSK1379745]
- %Inh (p38-beta): 0%
- %Inh (p38-delta): 14%
- %Inh (p38-gamma): 3%

SMILES: COc1ccc(Nc2nccc(N3CCC(NC(=O)c4cccc(NC(C)=O)c4)C3)n2)cc1 (centres unmarked) [GSK1379732]
- %Inh (p38-beta): 0%
- %Inh (p38-delta): 22%
- %Inh (p38-gamma): 7%

SMILES: CCc1nc(-c2cccc(N(C)S(=O)(=O)c3ccccc3)c2)c(-c2ccnc(Nc3ccc(N4CCN(C(C)=O)CC4)nc3)n2)s1 [GSK1645895]
- %Inh (p38-beta): 0%
- %Inh (p38-delta): 7%
- %Inh (p38-gamma): 0%

SMILES: Cn1ccc2ncnc(Nc3ccc(Oc4cccc(Cl)c4)c(Cl)c3)c21
- %Inh (p38-beta): 22%
- %Inh (p38-delta): 40%
- %Inh (p38-gamma): 8%

SMILES: Cn1ccc2ncnc(Oc3ccc(NC(=O)Nc4cccnc4)c(Cl)c3)c21
- %Inh (p38-beta): 0%
- %Inh (p38-delta): 0%
- %Inh (p38-gamma): 21%

SMILES: COC(=O)c1cccc(NC(=O)NCCNc2ccnc(Nc3ccc(F)cc3)n2)c1 [GSK1379883]
- %Inh (p38-beta): 0%
- %Inh (p38-delta): 40%
- %Inh (p38-gamma): 0%

SMILES: Fc1cccc(COc2ccc(Nc3ncnc4sc(-c5ccc[nH]5)cc34)cc2Cl)c1 [GW707818]
- %Inh (p38-beta): 4%
- %Inh (p38-delta): 46%
- %Inh (p38-gamma): 7%

SMILES: Cc1ccc(C)c(NC(=O)NCCNc2ccnc(Nc3ccc(F)cc3)n2)c1 [GSK1379878]
- %Inh (p38-beta): 0%
- %Inh (p38-delta): 45%
- %Inh (p38-gamma): 0%

SMILES: CCn1c(-c2ccncc2)nc2cnccc21 [SB-735216]
- %Inh (p38-beta): 11%
- %Inh (p38-delta): 4%
- %Inh (p38-gamma): 20%

SMILES: COC(=O)c1c(-c2ccccc2)c2cc(Cl)ccc2c(=O)n1Cc1ccc(S(C)(=O)=O)cc1
- %Inh (p38-beta): 0%
- %Inh (p38-delta): 21%
- %Inh (p38-gamma): 23%

SMILES: Clc1cc(Nc2ncnc3cc[nH]c23)ccc1OCc1ccccn1
- %Inh (p38-beta): 26%
- %Inh (p38-delta): 37%
- %Inh (p38-gamma): 22%

SMILES: CC(=O)Nc1n[nH]c2ncc(-c3ccccc3)cc12 [SB-548492]
- %Inh (p38-beta): 11%
- %Inh (p38-delta): 3%
- %Inh (p38-gamma): 20%

SMILES: C[C@@H]1CCN(C(=O)CO)C[C@@H]1N(C)c1ncnc2[nH]ccc12
- %Inh (p38-beta): 5%
- %Inh (p38-delta): 13%
- %Inh (p38-gamma): 1%

SMILES: FC(F)(F)c1cc(Nc2nccc(-c3c(-c4ccc(Cl)cc4)nn4ncccc34)n2)ccc1Cl [GW829351]
- %Inh (p38-beta): 0%
- %Inh (p38-delta): 0%
- %Inh (p38-gamma): 0%

SMILES: Cl.Cl.c1ccc(-c2cc3ccncc3cc2OC2CCNCC2)cc1 [GSK1122999]
- %Inh (p38-beta): 0%
- %Inh (p38-delta): 44%
- %Inh (p38-gamma): 40%

SMILES: Nc1nc(-c2ccccn2)c(-c2ccnc3ccccc23)s1 [GW548057]
- %Inh (p38-beta): 0%
- %Inh (p38-delta): 29%
- %Inh (p38-gamma): 0%

SMILES: CSc1nn2c(=O)cc(N3CCOCC3)nc2n1Cc1cccc(Cl)c1Cl [GSK2347225]
- %Inh (p38-beta): 0%
- %Inh (p38-delta): 59%
- %Inh (p38-gamma): 16%

SMILES: CS(=O)(=O)CCNCc1ccc(-c2ccc3ncnc(Nc4ccc(OCc5ccccc5)c(Cl)c4)c3c2)o1.Cl [GW574783]
- %Inh (p38-beta): 0%
- %Inh (p38-delta): 21%
- %Inh (p38-gamma): 0%

SMILES: C[C@H]1CC[C@@H](C(=O)Nc2ccccc2)CN1c1cc(-c2ccc3c(N)n[nH]c3c2)nc(N)n1 [GSK2283293]
- %Inh (p38-beta): 0%
- %Inh (p38-delta): 0%
- %Inh (p38-gamma): 51%

SMILES: FC(F)(F)c1ccc(-c2nn3ncccc3c2-c2ccnc(Nc3cccc(C(F)(F)F)c3)n2)cc1 [GW828205]
- %Inh (p38-beta): 0%
- %Inh (p38-delta): 3%
- %Inh (p38-gamma): 41%

SMILES: Fc1ccc(-c2ncn(CCCNCc3ccccc3)c2-c2ccncc2)cc1
- %Inh (p38-beta): 4%
- %Inh (p38-delta): 1%
- %Inh (p38-gamma): 24%

SMILES: CS(=O)(=O)CCNCc1nc(-c2ccc3ncnc(Nc4ccc(OCc5cccc(F)c5)c(Cl)c4)c3c2)cs1.Cl [GW583340]
- %Inh (p38-beta): 0%
- %Inh (p38-delta): 47%
- %Inh (p38-gamma): 0%

SMILES: O=c1cc(N2CCOCC2)nc2n(Cc3cccc(Cl)c3)ccn12 [GSK2296823]
- %Inh (p38-beta): 0%
- %Inh (p38-delta): 38%
- %Inh (p38-gamma): 56%

SMILES: CCCc1ccc(S(=O)(=O)NC2CCN(c3ccnc(Nc4ccc(OC)cc4)n3)C2)cc1 (centres unmarked) [GSK1379737]
- %Inh (p38-beta): 0%
- %Inh (p38-delta): 26%
- %Inh (p38-gamma): 31%

SMILES: Cl.Fc1ccccc1COc1ccc(Nc2ncnc3ccc(-c4nnc(C(F)(F)F)o4)cc23)cc1Cl [GW424170]
- %Inh (p38-beta): 0%
- %Inh (p38-delta): 29%
- %Inh (p38-gamma): 17%

SMILES: Cl.c1ccc(Cn2ncc3cc(Nc4ncnc5ccccc45)ccc32)cc1 [GW273749]
- %Inh (p38-beta): 0%
- %Inh (p38-delta): 39%
- %Inh (p38-gamma): 0%

SMILES: COc1ccc(-c2oc3ncnc(N)c3c2-c2ccc(OC)cc2)cc1 [SB-589132]
- %Inh (p38-beta): 0%
- %Inh (p38-delta): 42%
- %Inh (p38-gamma): 8%

SMILES: Cl.c1ccc(Cn2ccc3cc(Nc4ncnc5ccccc45)ccc32)cc1 [GW275568]
- %Inh (p38-beta): 0%
- %Inh (p38-delta): 30%
- %Inh (p38-gamma): 8%

SMILES: OCCOCCn1ccc2ncnc(Nc3ccc(Oc4cccc(Cl)c4)c(Cl)c3)c21
- %Inh (p38-beta): 0%
- %Inh (p38-delta): 0%
- %Inh (p38-gamma): 0%

SMILES: NC(=O)c1sc(-n2cnc3ccccc32)cc1OCc1ccccc1F [GSK1024306]
- %Inh (p38-beta): 1%
- %Inh (p38-delta): 0%
- %Inh (p38-gamma): 0%

SMILES: CNc1nccc(-c2c(-c3ccc(F)cc3)ncn2C2CCN(C)CC2)n1 [SB-222903]
- %Inh (p38-beta): 13%
- %Inh (p38-delta): 9%
- %Inh (p38-gamma): 0%

SMILES: CNc1nccc(-c2c(-c3ccc(F)cc3)ncn2CCCN2CCOCC2)n1 [SB-222516]
- %Inh (p38-beta): 15%
- %Inh (p38-delta): 0%
- %Inh (p38-gamma): 4%

SMILES: Nc1n[nH]c2nnc(-c3ccccc3)cc12 [SB-517389]
- %Inh (p38-beta): 0%
- %Inh (p38-delta): 39%
- %Inh (p38-gamma): 0%

SMILES: Nc1nc(-c2cccnc2)c(-c2ccnc3ccccc23)s1 [GW684083]
- %Inh (p38-beta): 0%
- %Inh (p38-delta): 27%
- %Inh (p38-gamma): 0%

SMILES: CSc1ccc(NC2=C(c3ccccc3Cl)C(=O)NC2=O)cc1 [SB-342411]
- %Inh (p38-beta): 0%
- %Inh (p38-delta): 0%
- %Inh (p38-gamma): 35%

SMILES: O=C(NCCCN1CCCC1=O)c1cnc(NCc2cc(Cl)ccc2Cl)nc1NC1CCNCC1
- %Inh (p38-beta): 0%
- %Inh (p38-delta): 42%
- %Inh (p38-gamma): 18%

SMILES: Fc1ccc(Nc2nccc(-c3c(-c4ccc(Cl)cc4)nn4ncccc34)n2)cc1F [GW829058]
- %Inh (p38-beta): 19%
- %Inh (p38-delta): 4%
- %Inh (p38-gamma): 37%

SMILES: CC(C)(C)OC(=O)NC1CCCN(c2cc(-c3ccc4c(N)n[nH]c4c3)nc(N)n2)C1 (centres unmarked) [GSK2286096]
- %Inh (p38-beta): 0%
- %Inh (p38-delta): 47%
- %Inh (p38-gamma): 0%

SMILES: CCC(CC)(CC)n1cnc2c(N)ncnc21 [SKF-97620]
- %Inh (p38-beta): 8%
- %Inh (p38-delta): 0%
- %Inh (p38-gamma): 1%

SMILES: O=C(CCO)NCCn1ccc2ncnc(Nc3ccc(Oc4cccc(C(F)(F)F)c4)c(Cl)c3)c21
- %Inh (p38-beta): 0%
- %Inh (p38-delta): 10%
- %Inh (p38-gamma): 5%

SMILES: COc1ccc(-c2nc3n(c2-c2ccncc2)CCC3)cc1 [SKF-104493]
- %Inh (p38-beta; 1 µM): 33% and 40%
- %Inh (p38-delta; 1 µM): 5% and 43%
- %Inh (p38-gamma; 1 µM): 21% and 8%

SMILES: Cl.O=S(=O)(c1cccc(F)c1)c1ccc(Nc2ncnc3cc(Br)sc23)cc1Cl [GSK306886]
- %Inh (p38-beta): 0%
- %Inh (p38-delta): 26%
- %Inh (p38-gamma): 8%

SMILES: Fc1cccc(COc2ccc(Nc3ncnc4nn5ccccc5c34)cc2Cl)c1 [GW689066]
- %Inh (p38-beta): 0%
- %Inh (p38-delta): 25%
- %Inh (p38-gamma): 0%

SMILES: Nc1nccc2scc(-c3ccc4c(c3)CCN4C(=O)Cc3cc(F)ccc3F)c12 [GSK2587663]
- %Inh (p38-beta): 0%
- %Inh (p38-delta): 39%
- %Inh (p38-gamma): 0%

SMILES: COc1ccc(NC(=O)c2ccc(-c3cc(-c4nnc(C)o4)ccc3C)cc2)cc1 [GW595885]
- %Inh (p38-beta): 33%
- %Inh (p38-delta): 17%
- %Inh (p38-gamma): 0%

SMILES: Clc1ccc(-c2cc(-c3c[nH]nc3-c3ccccn3)ccn2)cc1 [GW681251]
- %Inh (p38-beta): 0%
- %Inh (p38-delta): 25%
- %Inh (p38-gamma): 0%

SMILES: Cc1ccc(O)cc1Nc1cc(C(F)(F)F)nc2ccc(-c3ccncc3)cc12 [GW630823]
- %Inh (p38-beta): 0%
- %Inh (p38-delta): 7%
- %Inh (p38-gamma): 31%

SMILES: CCc1nc(-c2cccc(C)c2)c(-c2ccnc(NC(=O)c3ccccc3)c2)s1
- %Inh (p38-beta): 68%
- %Inh (p38-gamma): 32%

SMILES: Cc1cc(N2CCC(NS(=O)(=O)c3ccc(F)cc3)CC2)nc(Nc2cccc(C#N)c2)n1.O=C(O)C(F)(F)F [GSK1653537]
- %Inh (p38-beta): 0%
- %Inh (p38-delta): 8%
- %Inh (p38-gamma): 0%
